Results on 21 compounds are retold here after PubChem BioAssay (NCI).

Assay [1] in a line: NCI Yeast Anticancer Drug Screen. Data for the rad50 strain (AID 155).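 Further: 0% = growth of vehicle-only cultures of the same strain.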 As to conditions: S. cerevisiae rad50 strain growth inhibition; at 50.0 µM; active compounds read high. In outline:
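Cells are treated with compound, grown, and their growth is then scored against vehicle-only cultures of the same repair-deficient yeast strain.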

A short description of assay [2]: NCI Yeast Anticancer Drug Screen. Data for the mec2-1 strain (AID 157). As to conditions: S. cerevisiae mec2-1 strain, at 50.0 µM, active compounds read high. In outline: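 Strain: mec2-1 (DNA repair/cell cycle alteration). Compound exposure, then growth measured; inhibition expressed relative to vehicle.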
The nature of assay [3]: NCI Yeast Anticancer Drug Screen. Data for the sgs1 mgt1 strain (AID 161).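 Further: 0% = growth of cultures given vehicle only.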 As to conditions: S. cerevisiae sgs1 mgt1 strain, at 50.0 µM, active compounds read high. The essentials: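 Inhibition of yeast growth, normalised to vehicle-treated controls, is reported for a strain bearing genetic alterations in DNA damage repair.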
A short description of assay [4]: NCI Yeast Anticancer Drug Screen. Data for the cln2 rad14 strain (AID 165).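 Further: 0% = growth equal to vehicle treated cultures.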 As to conditions: S. cerevisiae cln2 rad14 strain, at 50.0 µM, active compounds read high. In outline: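 Compounds are applied to the cln2 rad14 yeast strain, and growth is then compared with that of vehicle-treated cultures to give inhibition.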
Assay [5] can be described thus: NCI Yeast Anticancer Drug Screen. Data for the bub3 strain (AID 167). Particulars: S. cerevisiae bub3 mutant strain, at 50.0 µM, active compounds read high. In outline: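 Part of a panel of yeast mutants defective in DNA damage repair or cell cycle regulation. Each strain is grown with compound, and inhibition is calculated relative to solvent-treated cultures.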
The nature of assay [6]: NCI Yeast Anticancer Drug Screen. Data for the mlh1 rad18 strain (AID 175). As to conditions: S. cerevisiae mlh1 rad18 strain growth inhibition; at 50.0 µM; active compounds read high. The essentials: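 Read-out is yeast growth inhibition, calculated against vehicle-only controls. The compound was applied to a strain engineered with DNA damage repair alterations.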

The structures appear in SMILES notation. Compounds without any hit were thinned out: in the full panel of roughly 79,000, 15% have a hit. A number with no mark means an inactive call. Active and inactive are the calls of the source. No stated cut-off is given here; in the data, active means growth inhibition above about 70%; inactive means the rest.

As for `CCCCNC[C@@H](O)[C@H](O)COS(C)(=O)=O`, the growth inhibition in assay [1] is 0.4%; in assay [2], -11.7%; in assay [3], -8.65%; in assay [4] it was -24.1%; in assay [5] it was -13.7%; in assay [6], -7.05%.

With `CCOC(=O)C(C#N)C1=CC(=O)C(=O)c2ccc(O)cc21` (stereo unspecified), the growth inhibition in assay [1] is -4.8%; in assay [2], -7.65%; in assay [3], -1.15%; in assay [4], 27%; in assay [5], 16.6%; in assay [6] it was 0.45%.

As to `c1ccc(/C2=C(\c3ccccc3)CSSSSC2)cc1`, the growth inhibition was 68.5% in assay [1]; 48.4% in assay [2]; 45.4% in assay [3]; 43.2% in assay [4]; 62.9% in assay [5]; 89% (active) in assay [6].

Take `O=C(CSCSCC(=O)Nc1ccc(C2=NCCN2)cc1)Nc1ccc(C2=NCCN2)cc1`: the growth inhibition is 35% in assay [1]; 18.4% in assay [2]; 36.6% in assay [3]; -6.1% in assay [4]; 17.9% in assay [5]; 19.9% in assay [6].

In the case of `CCCCOC1CCC(O)C2CCCCC12` (stereo unspecified), the growth inhibition in assay [1] was 5.15%; in assay [2] it was -2.5%; in assay [3] it was -1.9%; in assay [4] it was -0.7%; in assay [5], -0.95%; in assay [6], 9.85%.

For the compound `CC(=O)OC1OC(c2ccoc2)C[C@@]12C1CCC3O[C@]3(C)[C@]1(C)C[C@H](OC(C)=O)[C@H]2C` (stereo partly specified), the growth inhibition in assay [1] is -0.5%; in assay [2], -14.5%; in assay [3], -41.5%; in assay [4], -13.6%; in assay [5], -32.1%; in assay [6] it was -13.2%.

Regarding `COC(C)CCOC(=O)c1ccccc1C` (stereo unspecified), the growth inhibition in assay [1] was 10%; in assay [2], -6.1%; in assay [3], 0.8%; in assay [4] it was -21.8%; in assay [5], 24.9%; in assay [6], 3.2%.

On to `COc1ccc(NC2=CC(=O)C(=O)c3ccccc32)nn1`, for which the growth inhibition was -4% in assay [1]; 4.8% in assay [2]; -19.8% in assay [3]; -34.8% in assay [4]; -1.65% in assay [5]; -16% in assay [6].

Consider `CCCCCC(=O)OCCCCCO`, for which the growth inhibition in assay [1] was 13.7%; in assay [2] it was 16.8%; in assay [3] it was 21.5%; in assay [4], 13.2%; in assay [5] it was 2.6%; in assay [6], -4.7%.

Consider `O=C(O)CC(c1ccccc1Cl)C(CC(=O)O)c1ccccc1Cl` (stereo unspecified), for which the growth inhibition in assay [1] is 5.55%; in assay [2], -1.55%; in assay [3], -2.55%; in assay [4], 11.6%; in assay [5], -1.05%; in assay [6], 3.4%.

As for `Nc1nc(N)c2nc(/C=C/c3ccc4c(c3)OCO4)cnc2n1`, the growth inhibition in assay [1] is -2.25%; in assay [2] it was -25.4%; in assay [3], -4.5%; in assay [4] it was 2.15%; in assay [5], -9.1%; in assay [6] it was -13.8%.

As to `CCCCCCCCCCCCCCCCOc1ccc(S(=O)(=O)N/N=c2/sc(-c3ccccc3Cl)nn2C)cc1C(=O)O`, the growth inhibition in assay [1] is -18.6%; in assay [2] it was -20.2%; in assay [3], 13.3%; in assay [4], -18.2%; in assay [5], 6.9%; in assay [6] it was -4.15%.

As for `Nc1ncnc2c1[nH]c(=S)n2C1OC(CO)C(O)C1O` (stereo unspecified), the growth inhibition was 14.4% in assay [1]; 6.3% in assay [2]; 3.1% in assay [3]; -12.1% in assay [4]; 4% in assay [5]; 0.15% in assay [6].

Consider `Cc1nnc(CC#N)n1NC(=O)CC#N`, for which the growth inhibition is 3.95% in assay [1]; -3.15% in assay [2]; -2.7% in assay [3]; -18% in assay [4]; 8.65% in assay [5]; 9.95% in assay [6].

For `COc1cc(C(c2ccc(O)c(OC)c2)c2ccc(O)c(OC)c2)ccc1O`, the growth inhibition in assay [1] is 31.9%; in assay [2] it was 15.2%; in assay [3] it was 34.6%; in assay [4] it was 30.1%; in assay [5] it was 4.95%; in assay [6] it was 24.9%.

In the case of `CCCCC(C(=O)OCC)[N+](=O)[O-]` (stereo unspecified), the growth inhibition in assay [1] is -24.2%; in assay [2], -25.2%; in assay [3], 2.5%; in assay [4] it was 5.5%; in assay [5] it was 2.35%; in assay [6], 16.4%.

Take `Brc1cccc(-c2nnc(-c3ccccc3)o2)c1`: the growth inhibition in assay [1] was -4.15%; in assay [2] it was -11.7%; in assay [3], -8.4%; in assay [4] it was -41.5%; in assay [5] it was -0.4%; in assay [6], -12.1%.

With `OC1[C@H](O)CN(OCc2ccccc2)C[C@@H]1O` (stereo partly specified), the growth inhibition was -13.9% in assay [1]; -2.4% in assay [2]; -15.1% in assay [3]; -20.4% in assay [4]; 7.85% in assay [5]; -18.4% in assay [6].

In the case of `CN(C)C1C=CS(=O)(=O)C1` (stereo unspecified), the growth inhibition is -9.55% in assay [1]; -13.9% in assay [2]; -4.4% in assay [3]; -47.5% in assay [4]; 0.95% in assay [5]; -4.95% in assay [6].

As to `N#Cc1c(N)c(C(=O)O)nn(-c2cccc(C(F)(F)F)c2)c1=O`, the growth inhibition in assay [1] was -8.95%; in assay [2] it was 1.7%; in assay [3] it was 44%; in assay [4], 10.8%; in assay [5] it was -11.2%; in assay [6] it was -15.9%.

As for `N#CC(CCc1nc(N)nc(N)n1)(CCc1nc(N)nc(N)n1)c1ccccc1`, the growth inhibition in assay [1] is -6.7%; in assay [2], -19.1%; in assay [3], 1.9%; in assay [4] it was -45.7%; in assay [5], -1.2%; in assay [6], -14.9%.
